Source: PubChem BioAssay AID2283364 (EPA ToxCast)
Results filed as inconclusive are left out. Active and inactive are the calls of the source. How the source made its calls: active means hit-call score of the fitted dose curve at least 0.9, where 1 is the maximum; inconclusive means response in the unintended direction; inactive means score below 0.9.

What follows are molecules tested against human FK-506 Binding Protein (FKBP12), FKBP1A (gene 2280) (UniProt P62942) (assay: NVS_OR_hFKBP12: NovaScreen (NVS) Nuclear Receptor Binding Assay for human FK-506 Binding Protein (FKBP12)).
Sequence of human FK-506 Binding Protein (FKBP12), FKBP1A (gene 2280) (P62942 whole entry, looked up): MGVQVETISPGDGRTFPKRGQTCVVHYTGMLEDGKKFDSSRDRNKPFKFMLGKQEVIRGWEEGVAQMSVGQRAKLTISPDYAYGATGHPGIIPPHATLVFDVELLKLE
Protocol: NVS_OR_hFKBP12 is a biochemical, single-readout assay that uses extracted gene-proteins from E. coli in a cell-free assay. Measurements were taken 0.75 hour after chemical dosing in a 48-well plate.NVS_OR_hFKBP12 is one of one assay component(s) measured or calculated from the NVS_OR_hFKBP12 assay. It is designed to make measurements of radioligand binding, a form of binding reporter, as detected with scintillation counting signals by Filter-based radiodetection technology.Data from the assay component NVS_OR_hFKBP12 was analyzed into 1 assay endpoint. This assay endpoint, NVS_OR_hFKBP12, was analyzed in the positive analysis fitting direction relative to DMSO as the negative control and baseline of activity. Using a type of binding reporter, loss-of-signal activity can be used to understand changes in the binding as they relate to the gene FKBP1A. Furthermore, this assay endpoint can be referred to as a primary readout, because the performed assay has only produced 1 assay endpoint. To generalize the intended target to other relatable targets, this assay endpoint is annotated to the misc protein intended target family, where the subfamily is chaperone.
Binding assays used specific radioligands (tritiated, iodinated) with non-radioactive competitive displacement ligands in agonist or antagonist protocols (as indicated) and various reference compounds and inhibitors to titrate specific binding to receptors and transporters. Most enzyme assays (CYPs, kinases, phosphatases, proteases, HDACs) used recombinant protein and specific substrates (fluorescence mostly, some colorimetric and radioactive) and inhibitors, followed by a biochemical separation of substrate and product. All assays for the biochemical HTS were initially run in duplicate at a single concentration (10 uM for CYP450 assays and 25 uM for all others). Assay-chemical combinations meeting a pre-defined threshold (e.g., 30% inhibition and other criteria defined below) were then run in singleton concentration-response format with maximum concentration of 20 uM for CYPs and 50 uM for all others. Each assay was run with positive and negative controls, and concurrent controls on every plate. The follow-up (secondary) screen tested active chemical-pairs in concentration series, as well as a few additional assays not tested in the primary screen, some selected negative inactives, and several cases re-run in the concentration series for confirmatory purposes.
With `Cc1ccc(O)cc1` the outcome was “inactive”. For `c1ccc2ccccc2c1`, the outcome was “inactive”. In the case of `CCc1ccc(O)c(C(C)(C)C)c1`, the outcome is reported as “inactive”. In the case of `CCCCCCCCCCCC(=O)OC`, the outcome is reported as “inactive”. With `COC(=O)c1ccccc1S(=O)(=O)NC(=O)Nc1nc(OC(F)F)cc(OC(F)F)n1` the outcome was “inactive”.
